Measured values taken from the supplement of paper PMC12340641.
Structures can show the parent of a compound that is named as a salt.

How the values were obtained:
[1] = target: IKZF1 (dCK*-IKZF1 fusion in HEK293FT) (UniProt Q13422); assay: inhibition of IKZF1 HTRF signal (DMSO = 0%, pomalidomide 10 uM = 100%); higher = lower IKZF1 protein level; conditions: compound concentration: 5 uM, overnight (~20 h)
Procedure, shortened: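 For percent inhibition of IKZF1 signal, each plate was normalised to vehicle and to a reference degrader. Cells were HEK293FT stably expressing an IKZF1 fusion, plated at 2000/well in 384-well format and treated overnight at 37 °C with 5 μM compound, one well each. Lysates were probed overnight with a commercial HTRF total-IKZF1 antibody kit, with the 665/620 nm ratio background-subtracted and vehicle and degrader fixed at 0% and 100%.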

HEK293FT dCK*-only = assay: relative growth in counter assay (no AraC = 100%, AraC + DMSO = 0%); higher = more growth rescue independent of IKZF1; conditions: compound concentration: 5 uM; AraC concentration: 0.3 uM; overnight pretreatment + 4 days AraC
Procedure, shortened: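 HEK293FT cells carrying only an engineered kinase construct were plated at 300 per well (384-well) and given 5 μM compound 2 h later. Following overnight at 37 °C, a nucleoside suicide substrate (0.3 μM) plus medium was added for 4 days. Hoechst 33342-stained nuclei were imaged and counted on day 5, with 100% assigned to wells without suicide substrate and 0% to substrate plus vehicle on each plate.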

HEK293FT dCK*-IKZF1 = assay: relative growth recovery (pomalidomide 10 uM = 100%, DMSO = 0%); higher = more growth rescue (IKZF1 fusion degradation); conditions: compound concentration: 5 uM; AraC concentration: 0.3 uM; overnight pretreatment + 4 days AraC
Procedure, shortened: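 Means of duplicates from different days are given for growth recovery, normalised per plate against a reference degrader and vehicle. The reference degrader set the 100% level and vehicle the 0% level. HEK293FT cells stably expressing a deoxycytidine kinase–IKZF1 fusion (300/well, 384-well) received 5 μM compound 2 h after seeding and, after overnight at 37 °C, 0.3 μM of a nucleoside suicide substrate plus medium for 4 days. Nuclei stained with Hoechst 33342 were then counted by whole-well imaging on day 5.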

IKZF1 (dCK*-IKZF1 fusion in HEK293FT), sequence (Q13422 whole entry, looked up, the tested form may be a part): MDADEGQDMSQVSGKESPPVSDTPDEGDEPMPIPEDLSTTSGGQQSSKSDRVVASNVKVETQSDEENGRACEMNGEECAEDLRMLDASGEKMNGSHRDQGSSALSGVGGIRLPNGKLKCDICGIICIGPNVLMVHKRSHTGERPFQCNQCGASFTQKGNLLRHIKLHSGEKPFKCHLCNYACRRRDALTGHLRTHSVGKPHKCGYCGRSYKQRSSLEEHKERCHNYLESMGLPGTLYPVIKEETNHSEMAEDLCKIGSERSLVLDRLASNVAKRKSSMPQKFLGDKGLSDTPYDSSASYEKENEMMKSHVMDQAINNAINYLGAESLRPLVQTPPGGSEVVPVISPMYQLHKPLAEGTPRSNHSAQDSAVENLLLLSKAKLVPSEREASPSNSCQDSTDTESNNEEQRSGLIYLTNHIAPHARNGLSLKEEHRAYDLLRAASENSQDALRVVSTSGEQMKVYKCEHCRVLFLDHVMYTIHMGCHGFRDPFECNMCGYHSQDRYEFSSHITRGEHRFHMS

SMILES	inhibition of IKZF1 HTRF signal [1]	relative growth in counter assay (HEK293FT dCK*-only)	relative growth recovery (HEK293FT dCK*-IKZF1)
C[C@H]1[C@H](OC(=O)CCC(=O)O)O[C@@H]2O[C@@]3(C)CC[C@H]4[C@H](C)CC[C@@H]1[C@@]24OO3	37.4%	-30%	-9.71%
Oc1cccc2cc3cccc(O)c3c(O)c12 [dithranol]	-46.9%	3.52%	-0.86%
CN1C(=O)CC(C)(c2ccccc2)C1=O (stereo not drawn)	19.8%	7.33%	3%
COCC(=O)O[C@]1(CCN(C)CCCc2nc3ccccc3[nH]2)CCc2cc(F)ccc2[C@@H]1C(C)C [mibefradil]	-3.89%	-13.3%	-3.87%
O=C(Nc1ccc(Cl)nc1)c1ccc(Cl)cc1	-32.9%	4.25%	3.85%
CCN(CC)CCCCC(NC(=O)c1ccc([N+](=O)[O-])cc1)c1ccccc1 (stereo not drawn) [nibentan]	-51.4%	11.1%	1.83%
O=C(O)c1ccccc1Nc1ccc(CCc2ccc(Cl)c(Cl)c2)cc1	-23.6%	8.33%	0.125%
CCN(CC)C(=S)SSC(=S)N(CC)CC	-34.2%	-35.6%	-12.6%
CCCCCCCC/C=C\CCCCCCCC(=O)NCCO [oleoylethanolamide]	-34.1%	0.5%	1.78%
CN(C)CCCN1c2ccccc2Sc2ccc(Cl)cc21 [Chlorpromazine HCl]	-4.4%	-6.37%	-2.69%
CN1CCN(CCCN2c3ccccc3Sc3ccc(C(F)(F)F)cc32)CC1	5.07%	23.1%	3.05%
c1cc2c(cc1C1CCCCC1)c1c3n2CCNC3CCC1 (stereo not drawn) [tetrindole]	-27.2%	-33%	-9.3%
CN(C)c1ccc2c(c1)Sc1cc(N(C)C)ccc1N2.CS(=O)(=O)O [Leucomethylene blue (Mesylate)]	-24.1%	-19.7%	-10.3%
Oc1c(I)cc(Cl)c2cccnc12	-2.15%	-3.3%	-3.28%
Oc1cc2c(cc1O)[C@@H]1c3ccc(O)c(O)c3OC[C@]1(O)C2 [Hematoxylin (Hydroxybrazilin)]	-6.3%	-6.89%	-1.47%
CC(C)(C)c1ccc(-c2nc3ccccc3[nH]2)cc1	-0.19%	3.59%	11.5%
Cc1cc(N)c2ccccc2[n+]1CCCCCCCCCC[n+]1c(C)cc(N)c2ccccc21	-29.5%	-14.5%	-3.15%
C=C1C(=O)O[C@H]2[C@H]1CC/C(C)=C\CC[C@@]1(C)O[C@@H]21 [Parthenolide ((-)-Parthenolide)]	-18.3%	-33.7%	-11.6%
O=C(OC)C1=C(C)NC(C)=C(C(OCCCN3CCC(C4=CC=CC=C4)(C5=CC=CC=C5)CC3)=O)[C@H]1[C@]2=CC=CC([N+]([O-])=O)=C2 [niguldipine-(S)-(+)]	-12%	-29.9%	-10.5%
O=C(NCC1CCCCN1)c1cc(OCC(F)(F)F)ccc1OCC(F)(F)F (stereo not drawn) [flecainide]	-38%	-3.96%	0.135%
N#CC(c1ccccc1)(c1ccccc1)c1ccccc1Cl	-37.8%	1.13%	-0.3%
Cc1ccc2c(Cl)cc(Cl)c(O)c2n1	14%	-5.48%	0.855%

SMILES	inhibition of IKZF1 HTRF signal [1]	relative growth in counter assay (HEK293FT dCK*-only)	relative growth recovery (HEK293FT dCK*-IKZF1)
Nc1nc(=O)n([C@H]2C[C@H](O)[C@@H](CO)O2)cc1F [5-Fluoro-2'-deoxycytidine]	-4.07%	-26.3%	-8.98%
COC(=O)/C=C/c1cc(O)ccc1O [erbstatin-analog]	-21.1%	-32.8%	-11.6%
COc1ccc(-c2ccc3ncc4c(c3c2)n(-c2ccc(N3CCNCC3)c(C(F)(F)F)c2)c(=O)n4C)cn1	88.1%	-35.1%	-15.2%
CC(O)(C(=O)Nc1ccc(S(=O)(=O)c2ccccc2)cc1)C(F)(F)F (stereo not drawn)	-44.3%	-0.27%	0.77%
CC(C)c1ccc(-c2cc(=O)c3ccccc3o2)cc1	-25.6%	-5.2%	0.225%
Oc1c(CN2CCCC2)cc(COCc2ccccc2)c2cccnc12	-11.1%	-34.9%	-13.4%
COc1ccc(NS(=O)(=O)c2ccc(N)cc2)nn1	-33.3%	-4.98%	-1.8%
CN(C)C1CCN(C(=O)c2ccc(NC(=O)Nc3ccc(-c4nc(N5CCOCC5)nc(N5CCOCC5)n4)cc3)cc2)CC1	27.3%	-6.76%	-0.95%
CCC(=O)O[C@@H]1CC(=O)O[C@H](C)C/C=C/C=C/[C@H](O)[C@H](C)C[C@H](CC=O)[C@H](O[C@@H]2O[C@H](C)[C@@H](O[C@H]3C[C@@](C)(O)[C@@H](OC(=O)CC)[C@H](C)O3)[C@H](N(C)C)[C@H]2O)[C@H]1OC [Midecamycin]	-31.7%	-8.86%	-1.26%
CN(C)CCCN1c2ccccc2Sc2ccccc21	-35.6%	5.27%	-2.24%
c1ccc(C2(c3ccccc3)CC2=C2NCCN2)cc1 [cibenzoline]	-50%	0.23%	-0.4%
Nc1cccc2c1C(=O)N(C1CCC(=O)NC1=O)C2=O (stereo not drawn) [Pomalidomide]	92.7%	2.03%	81.4%
Oc1c(I)cc(I)c(O)c1I [riodoxol]	-5.43%	2.24%	-3.17%
Cc1cc(Nc2ncc(Cl)c(Nc3ccccc3S(=O)(=O)C(C)C)n2)c(OC(C)C)cc1C1CCN(CCOCCOCCNC(=O)CNc2cccc3c2C(=O)N(C2CCC(=O)NC2=O)C3=O)CC1 (stereo not drawn)	66.9%	9.17%	62.7%
COc1cnc(NS(=O)(=O)c2ccc(N)cc2)nc1	-36.1%	-10.1%	-3.84%
c1ccc(CNc2nc(NCc3ccccc3)c3ccccc3n2)cc1	-15.7%	-18.5%	-4.85%
COc1nccnc1NS(=O)(=O)c1ccc(N)cc1 [sulfametopyrazine]	6.66%	-7.5%	-1.09%
NC(=O)N1c2ccccc2CC(=O)c2ccccc21	17.9%	5.74%	-1.02%
CC(C)n1nc(-c2ccc3oc(N)nc3c2)c2c(N)ncnc21	83.3%	-33.3%	-12.4%
CO[C@@]12[C@@H]3NC3CN1C1=C(C(=O)C(N)=C(C)C1=O)[C@@H]2COC(N)=O (stereo partly drawn)	-1.54%	-33.6%	-12.9%
COc1cc(OC)c(/C=C2/C(=O)Nc3ccccc32)c(OC)c1	-15.9%	-33.5%	-11.3%
Clc1ccc(C(Cn2ccnc2)OCc2csc3c(Cl)cccc23)c(Cl)c1 (stereo not drawn) [Sertaconazole]	-18.6%	3.66%	1.54%

SMILES	inhibition of IKZF1 HTRF signal [1]	relative growth in counter assay (HEK293FT dCK*-only)	relative growth recovery (HEK293FT dCK*-IKZF1)
Clc1ccccc1C(c1ccccc1)(c1ccccc1)n1ccnc1 [Clotrimazole]	-53.5%	11.9%	1.77%
CN(C)CCCN1c2ccccc2Sc2ccc(Cl)cc21	-47.9%	-0.83%	-1.89%
O=C1Nc2cc(Br)ccc2/C1=C1/Nc2ccccc2/C1=N\O [3-inhibitor]	-34.6%	-10.1%	-4.43%
OCCCNc1cc(-c2ccnc(Nc3cccc(Cl)c3)n2)ccn1	14.5%	-34.4%	-12.8%
CCc1c2c(nc3ccc(O)cc13)-c1cc3c(c(=O)n1C2)COC(=O)[C@]3(O)CC	36.8%	-33.9%	-13%
CC(CN(C)C)CN1c2ccccc2Sc2ccccc21 (stereo not drawn) [trimeprazine]	15.3%	7.5%	-1.37%
CN(Cc1cnc2nc(N)nc(N)c2n1)c1ccc(C(=O)N[C@@H](CCC(=O)O)C(=O)O)cc1	-18.9%	-31.2%	-10.1%
Cc1ncsc1-c1ccc(CNC(=O)[C@@H]2C[C@@H](O)CN2C(=O)[C@@H](NC(=O)COCCCCOc2ccc(-c3ccc(N4C(=S)N(c5ccc(C#N)c(C(F)(F)F)c5)C(=O)C4(C)C)cc3)cc2)C(C)(C)C)cc1	21.2%	72.3%	55.3%
CO[C@H]1/C=C/O[C@@]2(C)Oc3c(C)c(O)c4c(O)c(c(C=NN5CCN(C)CC5)c(O)c4c3C2=O)NC(=O)C(C)=CC=CC(C)[C@@H](O)[C@@H](C)[C@H](O)[C@H](C)[C@@H](OC(C)=O)[C@H]1C (stereo partly drawn) [Rifampin (Rifampicin)]	-102%	-0.8%	-2.73%
CCCCOC(=O)c1ccc(N)cc1	-30.3%	-2.73%	-0.295%
COC1=C2C[C@@H](C)C[C@H](OC)[C@H](O)[C@@H](C)/C=C(\C)[C@H](OC(N)=O)[C@@H](OC)/C=C\C=C(/C)C(=O)NC(=CC1=O)C2=O [Geldanamycin]	57.7%	-32.6%	-11.4%
O=C1Nc2ccccc2/C1=C1/Nc2ccccc2/C1=N\O [indirubin-3-monoxime]	-16.5%	4.61%	1.19%
Cc1cc(Nc2ncc(Cl)c(Nc3ccccc3S(=O)(=O)C(C)C)n2)c(OC(C)C)cc1C1CCN(CC(=O)NCCNc2cccc3c2C(=O)N(C2CCC(=O)NC2=O)C3=O)CC1 (stereo not drawn)	24.5%	3.63%	24.8%
Nc1nnc(-c2cccc(Cl)c2Cl)c(N)n1	-57.4%	0.9%	-1.71%
COC(=O)Nc1nc2cc(C(=O)c3ccccc3)ccc2[nH]1 [Mebendazole]	9.13%	-30.6%	-10.7%
NCCNc1ccc(NCCN)c2c1C(=O)c1ccncc1C2=O.O=C(O)/C=C\C(=O)O.O=C(O)/C=C\C(=O)O [Pixantrone (dimaleate)]	-28.2%	-13%	-1.7%
Cc1cc(/C=C2\SC(=O)N(c3ccccc3)C2=O)c(C)n1-c1cccnc1	-32.6%	-4.98%	0.895%
CCCCOc1ccc(-c2cncc(C(=O)NCc3cccnc3N3CCOCC3)c2)cc1Cl	-19.5%	-0.15%	4.37%
Clc1ccc(C(Cn2ccnc2)OCc2csc3c(Cl)cccc23)c(Cl)c1 (stereo not drawn) [Sertaconazole nitrate]	20%	-1.47%	3.33%
CCOC(=O)Nc1ccc2c(c1)N(C(=O)CN(C)C)c1ccccc1CC2 [Tiracizine]	1.99%	0.34%	-0.145%
O=C1c2c(O)cccc2Cc2cccc(O)c21	14%	-0.62%	-0.185%
CCc1oc2ccccc2c1C(=O)c1cc(Br)c(O)c(Br)c1	11.6%	-6.05%	-2.28%
